# In the supplement of paper PMC8728848:
# This excerpt belongs to a sample that is enriched for the strongest signals.
# B1: Banana lectin (Musa acuminata) (protein)
# chain: MNGAIKVGAHGGNGGSAFDMGPAYRIISVKIFSGDVVDGVDVTFTYYGKTETRHYGGSGGTPHEIVLQEGEYLVGMAGEVANYHGAVVLGKLGFSTNKKAYGPFGNTGGTPFSLPIAAGKISGFFGRGGKFLDAIGVYLEPLEHHHHHH
# Legend:
# Experiment in all cases: glycan array binding signal (z-score within array); higher = stronger binding
# Details in all cases: glycan notation: IUPAC condensed, linker removed; mutation: W10H
# [1] = molecular target: Gal6S(b1-3)GlcNAc6S
# Outline: (§1)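 From the Consortium for Functional Glycomics database, 3228 arrays were curated, keeping only those whose protein sequence was available. Binding is given as a within-array Z-score averaged across arrays sharing a protein sequence and across linkers. Negative Z-scores can be read as non-binding.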
# [2] = molecular target: Gal6S(b1-4)Glc
# Outline: as §1
# [3] = molecular target: Gal6S(b1-4)GlcNAc
# Outline: as §1
# [4] = molecular target: GalNAc(a1-3)Gal
# Outline: as §1
# [5] = molecular target: GalNAc3S(b1-4)GlcNAc3S
# Outline: as §1
# [6] = molecular target: GlcA3S(b1-3)Gal(b1-4)GlcNAc(b1-3)Gal(b1-4)Glc
# Outline: as §1
# [7] = molecular target: Man(a1-2)Man(a1-2)Man(a1-6)[Man(a1-3)]Man
# Outline: as §1
# [8] = molecular target: Man(a1-2)Man(a1-3)[Man(a1-2)Man(a1-6)]Man
# Outline: as §1
# [9] = molecular target: Man(a1-2)Man(a1-3)[Man(a1-2)Man(a1-6)]Man(a1-6)[Man(a1-2)Man(a1-2)Man(a1-3)]Man
# Outline: as §1
# [10] = molecular target: Man(a1-2)Man(a1-3)[Man(a1-2)Man(a1-6)]Man(a1-6)[Man(a1-2)Man(a1-2)Man(a1-3)]Man(b1-4)GlcNAc(b1-4)GlcNAc
# Outline: as §1
# [11] = molecular target: Man(a1-2)Man(a1-3)[Man(a1-6)]Man(a1-6)[Man(a1-2)Man(a1-3)]Man(b1-4)GlcNAc(b1-4)GlcNAc
# Outline: as §1
# [12] = molecular target: Man(a1-2)Man(a1-6)[Man(a1-3)]Man(a1-6)[Man(a1-2)Man(a1-2)Man(a1-3)]Man
# Outline: as §1
# [13] = molecular target: Man(a1-2)Man(a1-6)[Man(a1-3)]Man(a1-6)[Man(a1-2)Man(a1-2)Man(a1-3)]Man(b1-4)GlcNAc(b1-4)GlcNAc
# Outline: as §1
# [14] = molecular target: Man(a1-3)[Man(a1-6)]Man
# Outline: as §1
# [15] = molecular target: Man(a1-3)[Man(a1-6)]Man(a1-6)[Man(a1-2)Man(a1-3)]Man(b1-4)GlcNAc(b1-4)GlcNAc
# Outline: as §1
# [16] = molecular target: Man(a1-3)[Man(a1-6)]Man(a1-6)[Man(a1-3)]Man(b1-4)GlcNAc(b1-4)GlcNAc
# Outline: as §1
# [17] = molecular target: Man(a1-3)[Man(a1-6)]Man(b1-4)GlcNAc(b1-4)GlcNAc
# Outline: as §1
# [18] = molecular target: Neu5Ac(a2-3)Gal(b1-3)GalNAc(b1-3)Gal(a1-4)Gal(b1-4)Glc
# Outline: as §1
# [19] = molecular target: Neu5Ac(a2-3)Gal(b1-3)GalNAc(b1-4)Gal(b1-4)Glc
# Outline: as §1
# [20] = molecular target: Neu5Ac(a2-3)Gal(b1-3)GlcNAc(b1-2)Man(a1-3)[GlcNAc(b1-4)][Neu5Ac(a2-3)Gal(b1-3)GlcNAc(b1-2)Man(a1-6)]Man(b1-4)GlcNAc(b1-4)GlcNAc
# Outline: as §1
# [21] = molecular target: Neu5Ac(a2-3)Gal(b1-3)GlcNAc(b1-3)GalNAc
# Outline: as §1
# [22] = molecular target: Neu5Ac(a2-3)Gal(b1-4)Glc
# Outline: as §1
# [23] = molecular target: Neu5Ac(a2-3)Gal(b1-4)[Fuc(a1-3)]GlcNAc6S
# Outline: as §1
# [24] = molecular target: Neu5Ac(a2-6)Gal(b1-4)GlcNAc(b1-3)Gal(b1-4)GlcNAc(b1-3)Gal(b1-4)GlcNAc
# Outline: as §1
# [25] = molecular target: Neu5Ac(a2-8)Neu5Ac(a2-3)[GalNAc(b1-4)]Gal(b1-4)Glc
# Outline: as §1
# [26] = molecular target: Neu5Ac(a2-8)Neu5Ac(a2-8)Neu5Ac(a2-8)Neu5Ac(a2-3)[GalNAc(b1-4)]Gal(b1-4)Glc
# Outline: as §1
# [27] = molecular target: Neu5Gc(b2-6)Gal(b1-4)GlcNAc
# Outline: as §1
binder,measurement,setting,value
B1,glycan array binding signal (z-score),[1],-0.174
same,glycan array binding signal (z-score),[2],-0.156
same,glycan array binding signal (z-score),[3],-0.124
same,glycan array binding signal (z-score),[4],-0.158
same,glycan array binding signal (z-score),[5],-0.165
same,glycan array binding signal (z-score),[6],-0.164
same,glycan array binding signal (z-score),[7],7.33
same,glycan array binding signal (z-score),[8],2.86
same,glycan array binding signal (z-score),[9],6.5
same,glycan array binding signal (z-score),[10],2.96
same,glycan array binding signal (z-score),[11],9.34
same,glycan array binding signal (z-score),[12],5.18
same,glycan array binding signal (z-score),[13],6.56
same,glycan array binding signal (z-score),[14],2.82
same,glycan array binding signal (z-score),[15],13.5
same,glycan array binding signal (z-score),[16],3.07
same,glycan array binding signal (z-score),[17],6.6
same,glycan array binding signal (z-score),[18],-0.167
same,glycan array binding signal (z-score),[19],-0.186
same,glycan array binding signal (z-score),[20],-0.163
same,glycan array binding signal (z-score),[21],-0.169
same,glycan array binding signal (z-score),[22],-0.159
same,glycan array binding signal (z-score),[23],-0.176
same,glycan array binding signal (z-score),[24],-0.171
same,glycan array binding signal (z-score),[25],-0.146
same,glycan array binding signal (z-score),[26],-0.153
same,glycan array binding signal (z-score),[27],-0.185
